Compounds with a hit are over-represented: about 5.7% of the library has one in this group of screens.
KB-V1 cytotox = qHTS assay for MDR1-selective chemotherapeutics: Primary screen using the drug-selected MDR subline cells KB-V1; KB-V1 MDR cells viability, CellTiter-Glo, 72 h; Potency, µM (top dose mostly 46.1 µM), usual class: cytotoxic; actives 3.4% (n = 400,000); AID 1347076, 2019; further: potency means the concentration at half of the fitted maximal effect; nearly all actives have a fitted effect of over 60% in size
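Following 72 h at 37 degrees C with compound, KB-V1 cell viability was read by CellTiter-Glo luminescence, medium being phenol-red-free DMEM plus 10% FBS; concentration-response parameters came from normalized, curve-fitted qHTS data.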
KB-3-1 cytotox = qHTS assay for MDR1-selective chemotherapeutics: Primary screen using the parental adenocarcinoma cell KB-3-1. KB-3-1 viability, CellTiter-Glo ATP luminescence, 72 h. Potency, µM (doses to about 46.1 µM), actives largely listed as cytotoxic. actives 1.4% (n = 400,000); further: potency means the concentration at half of the fitted maximal effect; nearly all actives have a fitted effect of over 60% in size
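72 h, 37 °C compound treatment of KB-3-1 parental cells; CellTiter-Glo added, 10 min, luminescence read. Data corrected against DMSO-only plates and normalized before curve fitting.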
Nrf2 inh = Nrf2 qHTS screen for inhibitors | AID 504444, 2011 | Potency, µM (doses to about 46 µM), inactives show top-dose activity change, negative = inhibition, usual class: inhibitors | A549 ARE-Fluc reporter, luciferase luminescence, 18-24 h | actives 2.1% (n = 360,000); further: potency means the concentration at half of the fitted maximal effect; nearly all actives have a fitted effect of over 60% in size
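Nrf2 function is reported as luminescence of an ARE-controlled luciferase in A549 cells. Compounds were tested at several concentrations, and a CellTiter-Fluor read on the same wells flagged cytotoxicity.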
PI4K2A block = qHTS for small molecular inhibitors of PI4K2A; Phosphatidylinositol 4-kinase type 2-alpha (Homo sapiens), Q9BTU6; purified PI4K2A, ADP-Glo luminescence, 1 h; active compounds read low; activity change, negative = inhibition, % at 76.9 µM; actives 0.13% (n = 420,000); in the data active means activity change below about -50%; inconclusive means mostly about -30% to -49%;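 further: -100% = wells without enzyme as full effect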
Target sequence (Q9BTU6 whole entry, looked up): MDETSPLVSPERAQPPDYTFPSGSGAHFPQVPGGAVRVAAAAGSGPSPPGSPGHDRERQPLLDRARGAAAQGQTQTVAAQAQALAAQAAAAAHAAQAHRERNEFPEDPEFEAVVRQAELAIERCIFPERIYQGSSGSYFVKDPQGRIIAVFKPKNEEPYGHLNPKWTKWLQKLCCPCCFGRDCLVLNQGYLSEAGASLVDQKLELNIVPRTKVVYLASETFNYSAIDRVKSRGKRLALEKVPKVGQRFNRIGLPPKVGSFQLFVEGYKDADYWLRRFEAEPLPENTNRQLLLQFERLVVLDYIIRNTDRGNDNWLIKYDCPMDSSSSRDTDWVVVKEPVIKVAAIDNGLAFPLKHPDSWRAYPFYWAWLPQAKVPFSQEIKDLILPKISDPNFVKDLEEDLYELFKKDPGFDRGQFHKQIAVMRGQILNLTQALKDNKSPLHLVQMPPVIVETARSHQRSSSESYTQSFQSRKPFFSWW
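Compounds are screened against recombinant PI4K2A using PI as substrate and ATP, the latter dispensed at 300 microM. Reactions run one hour at ambient temperature before ADP-Glo detection; full inhibition defined by wells lacking enzyme.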
A549 tox = Nrf2 qHTS screen for inhibitors: counterscreen for cytotoxicity; A549 ARE-Fluc cells, CellTiter-Fluor viability, 18-24 h; Potency, µM (titrated, usually from 46 µM), without a hit: at the highest dose activity change, negative = cytotoxicity, most hits filed as inhibitors; actives 0.16% (n = 390,000); further: potency means the concentration at half of the fitted maximal effect
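A549 ARE_Fluc cells in 5% FBS OPTI-MEM were exposed to compounds in concentration-response for 18-24 h at 37 deg C. Viability was read by CellTiter-Fluor fluorescence (Ex 405/Em 525) after 30 min, before the luciferase read.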
Giardia killer = Small Molecules that selectively kill Giardia lamblia: qHTS. AID 540267, 2011. Giardia lamblia trophozoite viability. activity change, % at 7.66 µM, hits read low. actives 0.15% (n = 340,000); in the data active means activity change below about -80%; inconclusive means between about -30% and that limit;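 further: parasites exposed to compound for two days anaerobically before the ATP read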
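Luminescence from cellular ATP indicates surviving trophozoites (100 cells/well) following 48 hrs anaerobic compound treatment at 37 deg C; signal develops 15-30 min at room temperature.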
Starred values were filed as active, the others as inactive; i = inactive; ? = inconclusive; · = no result given; ! = not confirmed by another sample. Unless noted, the call rests on the fitted dose curve; in most records, active means well fitted curve in the direction sought with a large enough effect; inconclusive means small, poorly fitted or top-dose-only effect, or another doubt; inactive means no such curve, though single readings can be large; an effect the other way counts as inactive or inconclusive. Unless noted, on the % scale 0 is the no-effect control and ±100 the full control effect.

SMILES | KB-V1 cytotox | KB-3-1 cytotox | Nrf2 inh | PI4K2A block | A549 tox | Giardia killer
CCc1cc2cc(OC)c(OC)cc2c(Cc2ccccc2)n1 | · | · | · | -4 | · | ·
Cc1cccc2c(C(O)c3c[nH]c4c(C)cccc34)c[nH]c12 | i | i | · | · | · | ·
Cc1csc(NC(=O)CCc2c(C)nc3cc(-c4ccc(Cl)cc4)nn3c2C)n1 | i | i | 1.5µM* | 2 | 0% | -16
Cc1ccc(C(c2c(O)nc3n(c2=O)CCS3)c2c(O)nc3n(c2=O)CCS3)cc1 | i | i | 23% | -52* | -1% | -8
CCOC(=O)N1CCC(NC(=O)c2cc(S(=O)(=O)N3CCC4(CC3)OCCO4)ccc2F)CC1 | 23µM* | i | -24% | -2 | -4% | -9
FC(F)(F)c1nc(N2CCCC2)ncc1-c1nnnn1-c1ccc(Cl)cc1 | 15µM* | ? | 13µM* | -5 | -13% | -16
Cc1onc(-c2ccccc2)c1C(=O)Nc1ccncc1 | i | i | 8% | -2 | 3% | -2
Cc1cc2c(s1)c1cnn(Cc3ccc(SC(F)(F)F)cc3)c(=O)c1n2C | · | · | 5% | · | -1% | ·
CCCOc1ccc(CNC(=O)CCCn2ncn3c(cc4sc(CC)cc43)c2=O)cc1 | · | · | 23µM* | -3 | ? | ·
O=C(CSc1nnnn1-c1ccc2c(c1)OCCO2)Nc1nc2c(s1)CCCC2 | 16µM* | i | 13µM* | -2 | ? | -2
C=CCOc1ccc2nc(NC(=O)OC)[nH]c2c1 | 1.2µM* | 0.65µM* | 22% | 7 | -16% | -19
COC(=O)[C@@]12C[C@@H](CC(=O)NCCCCc3ccccc3)C(=O)N(Cc3cccc4ccccc34)C1=CCC(C)(C)C2 | 18µM* | ? | · | -3 | · | ·
COc1ccc(/C=C2\CC/C(=C\c3ccc(OC)c(OC)c3)C2=O)cc1OC | ? | 18µM* | 0% | 1 | 4% | -15
COC(=O)[C@]12C[C@H](CC(=O)N3CCN(C(=O)C4CC4)CC3)C(=O)N(Cc3cccc4ccccc34)C1=C[C@H](C(C)(C)C)O[C@@H]2C | · | · | · | -1 | · | ·
CC(C)(C)NCC(O)COc1ccccc1OCC1CCCO1 (stereo not given) | · | · | · | 0 | · | ·
COCCn1c(C)cc(C2=NNC(=Nc3ccccc3)SC2)c1C | i | i | ? | -52* | 4% | -19
Cc1ccc(S(=O)(=O)NC(N)=NCCC[C@@H](N)C(=O)Nc2cc(C(F)(F)F)ccc2Cl)cc1 | · | · | ? | · | -27% | ·
COc1ccc(NC(=O)c2sc(=O)n(Cc3ccccc3C#N)c2C)cc1OC | 5.8µM* | ? | · | -1 | · | ·
CCOc1cc(-c2ccc3c(c2)OCO3)cc(=[O+]CC)c2c(C)oc(C)c12 | i | i | 8% | · | 0% | 0
CCCCCCC[C@H](N)[C@H](O)C(=O)N(C)[C@@H](CCS(C)=O)C(=O)N[C@@H](Cc1ccc(O)cc1)C(=O)O (stereo not given in full) | · | · | · | -11 | · | ·
Cc1ccc2c(c1)c1c3n2CCN=C3CCC1 | 15µM* | ? | 7% | 0 | -3% | 8
Cc1ccccc1/C=C1\CCCc2ccccc2C1=O | i | i | ? | -26 | -6% | 7
Cc1ccccc1N=Nc1c(N)[nH]n(-c2ccccc2)c1=O | · | · | · | 1 | · | ·
COc1ccccc1NC(=O)c1ccc(COc2ccccc2OC)o1 | i | i | ? | 1 | -8% | -15
NC(=O)[C@H]1CC2(CC(c3cccc(NC(=O)COc4ccc(Cl)cc4)c3)=NO2)CN1C(=O)c1ccc(Cl)cc1 (stereo not given in full) | i | i | 26µM* | -5 | ? | -3
SMILES | KB-V1 cytotox | KB-3-1 cytotox | Nrf2 inh | PI4K2A block | A549 tox | Giardia killer
CC(C)Oc1cccc(C(=O)Nc2ccc(Br)cc2F)c1 | ? | i | ? | 0 | -4% | 8
COc1ccc(-n2c(C)cc(C(=O)CCl)c2C)cc1 | ? | 6.5µM* | ? | 17 | ? | 2
OCCN1CCN(CCCN2c3ccccc3Sc3ccc(Cl)cc32)CC1 | ? | i | -3% | 5 | -1% | 7
O=C(c1ccc(N2CCN(S(=O)(=O)c3ccccc3)CC2)c([N+](=O)[O-])c1)N1CCOCC1 | 3.7µM* | i | -17% | -8 | -3% | 2
C[C@@H]1CC(=O)NN=C1c1ccc(NN=C(C#N)C#N)cc1 | · | · | · | -3 | · | ·
COc1ccc(-c2csc(N3CCN(c4cc(C)nc5ccccc45)CC3)n2)cc1OC | 16µM* | i | 13µM* | -5 | 21µM* | 28
CCOC(=O)c1c(C)oc2ncnc(N3CCN(c4cccc(Cl)c4)CC3)c12 | ? | ? | ? | 5 | -17% | ·
Cc1ccc(C)c(OCC(=O)N/N=C/c2c(C)nn(-c3ccccc3)c2Cl)c1C | 8.2µM* | ? | -20% | 1 | 2% | -4
CCCC[C@H](C(=O)N(CC)c1ccccc1)[C@@H](O)c1ccc(Cl)cc1 | · | · | · | 4 | · | ·
Cc1ccc(S(=O)(=O)Nc2ccc(Cl)cc2C(=O)c2ccc(F)cc2)cc1 | ? | i | ? | 3 | -5% | -14
Cn1nc(C(=O)NC2CCCN(Cc3ccccc3F)C2)c2ccccc2c1=O (stereo not given) | ? | i | -15% | 3 | -18% | 19
O=C(c1sc2ccccc2c1Cl)N(Cc1ccccc1)C1CCS(=O)(=O)C1 (stereo not given) | 21µM* | i | ? | -5 | -14% | 12
CC(=O)N1N=C2c3ccccc3CCC2C1c1ccc(F)cc1 (stereo not given) | ? | ? | 10% | 0 | -5% | 3
CN(C1CCCCC1)S(=O)(=O)c1ccc(NC(=O)C2CCCCC2)cc1 | ? | i | 23µM* | 2 | -16% | -19
COc1ccc2nc(NC(=O)c3ccc(NC(=O)C4CCCO4)cc3)sc2c1 (stereo not given) | i | 7.3µM* | ? | -4 | -5% | 4
COc1ccc(Nc2nc3ccccc3nc2NS(=O)(=O)c2cccs2)cc1 | i | i | 16µM* | 2 | -19% | -3
Cc1cccc(Nc2nc(N)nc(-c3oc4ccccc4c3C)n2)c1 | 21µM* | ? | ? | -2 | -2% | 4
Cc1cc(C)c(-n2c(SCc3nc4ccccc4s3)n[nH]c2=O)c(C)c1 | ? | i | 16µM* | 0 | -21% | -17
CC1CCN(C(=O)Nc2ccc3nc(-c4ccco4)c(-c4ccco4)nc3c2)CC1 | ? | i | ? | · | -12% | -16
COc1ccc(OC)c(NC(=O)Cn2c(=O)c3cccn3c3ccccc32)c1 | · | · | ? | -1 | -20% | ·

Screening results (PubChem BioAssay)
